Measured values published in ChEMBL document CHEMBL3988442, “University of Dundee, Small-Polar-MMV Screening Library” (2021).
Screen size: about 69,000 compounds; about 1,000 (1.4%) showed an effect of 50% or more. This excerpt belongs to a sample that is enriched for strong results.

Test system: Leishmania donovani
Experiment: Leishmania intramacrophage assay
Assay type: functional, organism-based
Parameters: scale not given: in the data most compounds retested in dose-response had high values

With `O=C(O)C(F)(F)F.c1cnc(NCc2nnn3c2CN(Cc2ccsc2)CCC3)nc1` the “Percent Effect” value (30.3 µM, […]) was -35.49%.

In the case of `Cc1ccc(OCCNc2cccc(C(=O)N3CCOCC3)c2)cc1`, the “Percent Effect” value (30.3 µM, […]) is reported as 19.35%.

With `CC(=O)NCc1cccc(-n2ccnc2-c2cccc(C(=O)O)c2)c1` the “Percent Effect” value (30.3 µM, […]) was -4.637%.

With `CC(C)C(NC(=O)c1ccccc1F)C(=O)Nc1cnn(C)c1` (centres undefined) the “Percent Effect” value (30.3 µM, […]) was 14.78%.

`Cc1ccc(-c2cc(C(=O)NCCN3CCCS3(=O)=O)[nH]n2)cc1` was tested, and the “Percent Effect” value (30 µM) was -10.89%.

For `CC(C)c1nc(C2CCCN(C(=O)CCCn3ccnc3)C2)no1` (centres undefined), the “Percent Effect” value (30 µM) was 30.47%.

`NC(=O)C1CCCN1C1CCN(C(=O)c2ccc3c(c2)OCO3)CC1` (centres undefined) was tested, and the “Percent Effect” value (30.3 µM, […]) was 5.65%.

In the case of `COc1ccc(NCc2nc(=O)n(CCC(C)C)[nH]2)cc1`, the “Percent Effect” value (30 µM, 30.03 µM) is reported as 11.21%.

In the case of `O=C(Cc1cccc(F)c1)NCCNCc1ccc2c(c1)CCO2`, the “Percent Effect” value (30 µM, 30.03 µM) is reported as 29.87%.

`O=c1[nH]c2nc(NCC3CCCO3)ncc2c(=O)n1-c1cccc(F)c1` (centres undefined) was tested, and the “Percent Effect” value (30.3 µM, […]) was 20.13%.

With `O=c1[nH]c2nc(NCC3CCCO3)ncc2c(=O)n1-c1ccc(F)cc1` (centres undefined) the “Percent Effect” value (30.3 µM, […]) was 51.53%.

With `O=c1[nH]c2nc(NC3CC3)ncc2c(=O)n1-c1ccc(F)cc1` the “Percent Effect” value (30.3 µM, […]) was 24.05%.

For `O=C(c1cc(C2CCCCN2CCO)n[nH]1)N1CCOCC1.O=CO` (centres undefined), the “Percent Effect” value (30.3 µM, […]) was -5.533%.

For `COCC(=O)N(Cc1cccc(C)c1)Cc1ccccc1OC`, the “Percent Effect” value (30.3 µM, […]) was 40.9%.

`CN[C@@H](C)C(=O)N(Cc1cccc(C)c1)Cc1ccccc1OC` was tested, and the “Percent Effect” value (30.3 µM, […]) was 82.29%.

With `COc1ccccc1CN(Cc1cccc(C)c1)C(=O)[C@@H](N)CC(=O)O` the “Percent Effect” value (30.3 µM, […]) was 13.42%.

In the case of `CC1CN(C(=O)C2(c3cccc(F)c3)CCOCC2)CCO1` (centres undefined), the “Percent Effect” value (30.3 µM, […]) is reported as 18.33%.

`Cc1ccccc1C(=O)NCCCN1CCc2ccccc2C1` was tested, and the “Percent Effect” value (30 µM) was 9.574%.

With `O=C(NCCCN1CCc2ccccc2C1)c1ccccc1Br` the “Percent Effect” value (30 µM) was 36.73%.

In the case of `O=C(NCCCN1CCc2ccccc2C1)c1ccccc1Cl`, the “Percent Effect” value (30 µM) is reported as 53%.

`N#Cc1ccc(OCC(O)CN2CCC(Cn3cccn3)CC2)cc1` (centres undefined) was tested, and the “Percent Effect” value (30 µM) was 5.34%.

With `O=C(O)C(F)(F)F.O=C(O)[C@]12CCCN(C3CCOC3)C[C@H]1CN(c1nncs1)C2` (some centres undefined) the “Percent Effect” value (30.3 µM, […]) was 23.22%.

With `Cc1cnc(N2C[C@@H]3CN(C4CCOC4)CCC[C@]3(C(=O)O)C2)nc1.O=C(O)C(F)(F)F` (some centres undefined) the “Percent Effect” value (30.3 µM, […]) was 51.36%.

With `O=C(O)C(F)(F)F.O=C(O)[C@]12CCCN(CC3CCOC3)C[C@H]1CN(c1ncccn1)C2` (some centres undefined) the “Percent Effect” value (30.3 µM, […]) was 22.4%.

For `CC(C)(C)OC(=O)N1CCCC[C@H]1C(=O)NCc1nccs1`, the “Percent Effect” value (30 µM, 30.03 µM) was 12.63%.

`CCOC(=O)c1c(NC(=O)CN2CCN(C(C)=O)CC2)sc(C)c1C` was tested, and the “Percent Effect” value (30.3 µM, […]) was 29.91%.

`CCc1c(C)sc(NC(=O)CN2CCOCC2)c1C(=O)OC` was tested, and the “Percent Effect” value (30.3 µM, […]) was -39.48%.

`CCc1c(C)sc(NC(=O)CN2CCN(CC)CC2)c1C(=O)OC` was tested, and the “Percent Effect” value (30 µM, 30.03 µM) was 52.48%.

`Cc1cc(NC(=O)CN2CCCC2c2c(C)nn(C)c2Cl)on1` (centres undefined) was tested, and the “Percent Effect” value (30 µM) was 24.03%.

For `CCc1cc(CN(C)C(=O)c2cnn[nH]2)on1`, the “Percent Effect” value (30.3 µM, […]) was 12.71%.

For `CCc1cc(CN(C)C(=O)c2cnon2)on1`, the “Percent Effect” value (30.3 µM, […]) was 11.76%.

`CCc1cc(CN(C)C(=O)c2cc(=O)[nH]c(=O)[nH]2)on1` was tested, and the “Percent Effect” value (30.3 µM, […]) was 53.82%.

In the case of `CCN1CCN(C(=O)c2cc(-c3cccs3)cs2)CC1`, the “Percent Effect” value (30.3 µM, […]) is reported as -1.143%.

With `Cc1ccc(Cl)cc1NC(=O)C1CSc2ncc(C)c(=O)n2C1` (centres undefined) the “Percent Effect” value (30.3 µM, […]) was 17.12%.

In the case of `COc1cccc(CN(C)c2ncc(C(N)=O)cc2Cl)c1`, the “Percent Effect” value (30.3 µM, […]) is reported as -8.015%.

`Cc1ncc(C(=O)NCCNc2ncnc3sccc23)s1` was tested, and the “Percent Effect” value (30.3 µM, […]) was 20.47%.

With `CCc1nc(C)c(C(=O)NCCNc2ncnc3sccc23)s1` the “Percent Effect” value (30.3 µM, […]) was 59.68%.

In the case of `CCc1ncc(C(=O)NCCNc2ncnc3sccc23)s1`, the “Percent Effect” value (30.3 µM, […]) is reported as 26.76%.

For `CC1(C)CCC(C(=O)N2CCCO2)c2ccccc21` (centres undefined), the “Percent Effect” value (30.3 µM, […]) was 9.47%.

For `CN(C)S(=O)(=O)N1CCC(c2c(C(N)=O)sc3ccccc23)C1` (centres undefined), the “Percent Effect” value (30.3 µM, […]) was 31.42%.

In the case of `NC(=O)Nc1cccc(F)c1C(=O)NC1CCCC1`, the “Percent Effect” value (30.3 µM, […]) is reported as 3.755%.

With `CC(C)Oc1cccc(CNC(Cc2ccsc2)c2nccs2)c1.Cl` (centres undefined) the “Percent Effect” value (30.3 µM, […]) was -38.1%.

With `Cc1cccnc1C(Cc1ccsc1)NCc1cnc(N(C)C)nc1` (centres undefined) the “Percent Effect” value (30.3 µM, […]) was 17.18%.

In the case of `COc1ccc(CNC(Cc2ccsc2)c2ncccc2C)cc1OC` (centres undefined), the “Percent Effect” value (30.3 µM, […]) is reported as 25.36%.

For `COc1cccc(OC)c1CNC(Cc1ccsc1)c1ccc(C)cn1` (centres undefined), the “Percent Effect” value (30.3 µM, […]) was 99.68%.

`COc1ccc(CNC(Cc2ccsc2)c2ccc(C)cn2)cc1OC.Cl` (centres undefined) was tested, and the “Percent Effect” value (30.3 µM, […]) was 12%.

For `COc1ccc(CNC(Cc2ccsc2)c2ccc(C)cn2)c(OC)c1` (centres undefined), the “Percent Effect” value (30.3 µM, […]) was 62.45%.

`N#Cc1c2n(c3c(=O)[nH]cnc13)CCCCC2` was tested, and the “Percent Effect” value (30.3 µM, […]) was 19.13%.

For `Cc1ccccc1CNCc1cc(Cl)ccc1O`, the “Percent Effect” value (30.3 µM, […]) was -18.5%.
